The results in this text go back to article PMC11006913.

Common to all, as to test: PBM; 200 nM protein, PBS
What all share (details): dsDNA, one strand shown

In assay [1] the target is T1, SIX6 (Homo sapiens, UniProt O95475 114-200, L167I).
T1 sequence: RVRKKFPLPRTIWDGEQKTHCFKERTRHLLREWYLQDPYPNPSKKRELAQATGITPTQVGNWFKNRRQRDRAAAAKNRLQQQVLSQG

The target of assay [2] is T2, SIX6 (Homo sapiens, UniProt O95475 114-200, T165P).
T2 sequence: T1 sequence with T52P, I54L

In assay [3] the target is T3, SIX6 (Homo sapiens, UniProt O95475 114-200, L167M).
T3 sequence: T1 sequence with I54M

Assay [4] concerns the target T4, SIX6 (Homo sapiens, UniProt O95475 114-200, T165G).
T4 sequence: T1 sequence with T52G, I54L

Assay [5] addresses T5, SIX6 (Homo sapiens, UniProt O95475 114-200, T165A).
T5 sequence: T1 sequence with T52A, I54L

For assay [6], the target named is T6, SIX6 (Homo sapiens, UniProt O95475 114-200, H141N).
T6 sequence: T1 sequence with H28N, I54L

Assay [7] deals with T7, SIX6 (Homo sapiens, UniProt O95475 114-200, L143I).
T7 sequence: T1 sequence with L30I, I54L

For assay [8], the target named is T8, SIX6 (Homo sapiens, UniProt O95475 114-200, T139Q).
T8 sequence: T1 sequence with T26Q, I54L

In assay [9] the target is T9, SIX6 (Homo sapiens, UniProt O95475 114-200, L167V).
T9 sequence: T1 sequence with I54V

Assay [10] concerns the target T10, SIX6 (Homo sapiens, UniProt O95475 114-200).
T10 sequence: T1 sequence with I54L

The target of assay [11] is T11, SIX6 (Homo sapiens, UniProt O95475 114-200, T165I).
T11 sequence: T1 sequence with T52I, I54L

The target of assay [12] is HOXA7 (Homo sapiens, UniProt P31268 116-202).
HOXA7 (Homo sapiens, UniProt P31268 116-202), sequence (P31268 116-202): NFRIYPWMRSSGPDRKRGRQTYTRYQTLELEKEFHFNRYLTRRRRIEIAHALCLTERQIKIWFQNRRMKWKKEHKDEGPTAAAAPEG
The target of assay [13] is T12, SIX6 (Homo sapiens, UniProt O95475 114-200, L143M).
T12 sequence: T1 sequence with L30M, I54L

The target of assay [14] is HOXA7 (Homo sapiens, UniProt P31268 116-202, W177C).
HOXA7 (Homo sapiens, UniProt P31268 116-202, W177C), sequence (P31268 116-202 W177C): as the sequence (P31268 116-202) above, with W62C counted along it
The target of assay [15] is T13, SIX6 (Homo sapiens, UniProt O95475 114-200, L143V).
T13 sequence: T1 sequence with L30V, I54L

Changes are numbered by the printed parent chain.

Take GGGTGTCA: the binding signal was 10.4 upbm affinity estimate (log intensity, higher = more binding, comparable within an allelic series) in [1]; 9.2 upbm affinity estimate (log intensity, higher = more binding, comparable within an allelic series) in assay [2]; 9.79 upbm affinity estimate (log intensity, higher = more binding, comparable within an allelic series) in [3]; 11.1 upbm affinity estimate (log intensity, higher = more binding, comparable within an allelic series) in assay [4]; 11.1 upbm affinity estimate (log intensity, higher = more binding, comparable within an allelic series) in assay [5].

For GGATAGTA, the binding signal in [1] was 10.4 upbm affinity estimate (log intensity, higher = more binding, comparable within an allelic series); in [6], 10.3 upbm affinity estimate (log intensity, higher = more binding, comparable within an allelic series); in assay [2] it was 9.87 upbm affinity estimate (log intensity, higher = more binding, comparable within an allelic series); in [3], 10.3 upbm affinity estimate (log intensity, higher = more binding, comparable within an allelic series); in assay [7], 10.2 upbm affinity estimate (log intensity, higher = more binding, comparable within an allelic series); in [4], 10.4 upbm affinity estimate (log intensity, higher = more binding, comparable within an allelic series). Besides, the binding signal in assay [8] was 10.6 upbm affinity estimate (log intensity, higher = more binding, comparable within an allelic series); in assay [9] it was 10.3 upbm affinity estimate (log intensity, higher = more binding, comparable within an allelic series); in assay [10] it was 10.4 upbm affinity estimate (log intensity, higher = more binding, comparable within an allelic series); in assay [11] it was 10.3 upbm affinity estimate (log intensity, higher = more binding, comparable within an allelic series).

Consider AATACGAT, for which the binding signal in assay [1] is 10.6 upbm affinity estimate (log intensity, higher = more binding, comparable within an allelic series); in [12] it was 9.45 upbm affinity estimate (log intensity, higher = more binding, comparable within an allelic series); in [6] it was 10.5 upbm affinity estimate (log intensity, higher = more binding, comparable within an allelic series); in [2] it was 9.88 upbm affinity estimate (log intensity, higher = more binding, comparable within an allelic series); in assay [3], 10.3 upbm affinity estimate (log intensity, higher = more binding, comparable within an allelic series); in assay [13], 10.5 upbm affinity estimate (log intensity, higher = more binding, comparable within an allelic series). Besides, the binding signal in assay [7] was 10.1 upbm affinity estimate (log intensity, higher = more binding, comparable within an allelic series); in [4], 10.5 upbm affinity estimate (log intensity, higher = more binding, comparable within an allelic series); in assay [8], 10.7 upbm affinity estimate (log intensity, higher = more binding, comparable within an allelic series); in [5] it was 10.5 upbm affinity estimate (log intensity, higher = more binding, comparable within an allelic series); in assay [9] it was 10.3 upbm affinity estimate (log intensity, higher = more binding, comparable within an allelic series); in assay [10], 10.5 upbm affinity estimate (log intensity, higher = more binding, comparable within an allelic series). The binding signal in assay [11] was 10.4 upbm affinity estimate (log intensity, higher = more binding, comparable within an allelic series); in assay [14], 8.84 upbm affinity estimate (log intensity, higher = more binding, comparable within an allelic series).

Consider ATATCAAG, for which the binding signal in [1] was 11.1 upbm affinity estimate (log intensity, higher = more binding, comparable within an allelic series); in assay [13], 11 upbm affinity estimate (log intensity, higher = more binding, comparable within an allelic series); in assay [4], 11.1 upbm affinity estimate (log intensity, higher = more binding, comparable within an allelic series); in [9], 10.9 upbm affinity estimate (log intensity, higher = more binding, comparable within an allelic series); in assay [11], 10.9 upbm affinity estimate (log intensity, higher = more binding, comparable within an allelic series).

Turning to CCGTATCA, the binding signal in assay [1] is 11.1 upbm affinity estimate (log intensity, higher = more binding, comparable within an allelic series); in assay [6], 11.1 upbm affinity estimate (log intensity, higher = more binding, comparable within an allelic series); in assay [4] it was 11.1 upbm affinity estimate (log intensity, higher = more binding, comparable within an allelic series); in assay [8], 11.1 upbm affinity estimate (log intensity, higher = more binding, comparable within an allelic series); in assay [5], 11.1 upbm affinity estimate (log intensity, higher = more binding, comparable within an allelic series); in [11], 10.9 upbm affinity estimate (log intensity, higher = more binding, comparable within an allelic series).

For AAGTGATA, the binding signal is 11.2 upbm affinity estimate (log intensity, higher = more binding, comparable within an allelic series) in [1]; 11.1 upbm affinity estimate (log intensity, higher = more binding, comparable within an allelic series) in assay [6]; 11 upbm affinity estimate (log intensity, higher = more binding, comparable within an allelic series) in assay [13]; 11.1 upbm affinity estimate (log intensity, higher = more binding, comparable within an allelic series) in [4]; 11.1 upbm affinity estimate (log intensity, higher = more binding, comparable within an allelic series) in [5]; 10.9 upbm affinity estimate (log intensity, higher = more binding, comparable within an allelic series) in [9]. In addition, in [11], the binding signal is 11 upbm affinity estimate (log intensity, higher = more binding, comparable within an allelic series).

On to GATCCAAA, for which the binding signal in assay [1] is 10.4 upbm affinity estimate (log intensity, higher = more binding, comparable within an allelic series); in assay [6], 10.2 upbm affinity estimate (log intensity, higher = more binding, comparable within an allelic series); in [2] it was 9.67 upbm affinity estimate (log intensity, higher = more binding, comparable within an allelic series); in assay [3] it was 10 upbm affinity estimate (log intensity, higher = more binding, comparable within an allelic series); in assay [13], 10.4 upbm affinity estimate (log intensity, higher = more binding, comparable within an allelic series); in assay [4], 10.2 upbm affinity estimate (log intensity, higher = more binding, comparable within an allelic series). Besides, the binding signal in [8] was 10.5 upbm affinity estimate (log intensity, higher = more binding, comparable within an allelic series); in [5], 10.2 upbm affinity estimate (log intensity, higher = more binding, comparable within an allelic series); in assay [9] it was 10.1 upbm affinity estimate (log intensity, higher = more binding, comparable within an allelic series); in [10], 10.3 upbm affinity estimate (log intensity, higher = more binding, comparable within an allelic series); in assay [11], 10.2 upbm affinity estimate (log intensity, higher = more binding, comparable within an allelic series).

As for ATACCTCC, the binding signal in assay [1] was 10.3 upbm affinity estimate (log intensity, higher = more binding, comparable within an allelic series); in [15], 9.86 upbm affinity estimate (log intensity, higher = more binding, comparable within an allelic series); in assay [6], 10.4 upbm affinity estimate (log intensity, higher = more binding, comparable within an allelic series); in [2], 9.38 upbm affinity estimate (log intensity, higher = more binding, comparable within an allelic series); in assay [4] it was 10.5 upbm affinity estimate (log intensity, higher = more binding, comparable within an allelic series); in assay [8] it was 10.5 upbm affinity estimate (log intensity, higher = more binding, comparable within an allelic series). In [10], the binding signal is 10.4 upbm affinity estimate (log intensity, higher = more binding, comparable within an allelic series).

GACGGATA: the binding signal in [1] was 10.2 upbm affinity estimate (log intensity, higher = more binding, comparable within an allelic series); in assay [15], 9.77 upbm affinity estimate (log intensity, higher = more binding, comparable within an allelic series); in assay [6], 10.1 upbm affinity estimate (log intensity, higher = more binding, comparable within an allelic series); in assay [2], 9.43 upbm affinity estimate (log intensity, higher = more binding, comparable within an allelic series); in assay [7] it was 9.79 upbm affinity estimate (log intensity, higher = more binding, comparable within an allelic series); in [10], 10.2 upbm affinity estimate (log intensity, higher = more binding, comparable within an allelic series).

Take CTTGATAC: the binding signal was 11.2 upbm affinity estimate (log intensity, higher = more binding, comparable within an allelic series) in assay [1]; 11.1 upbm affinity estimate (log intensity, higher = more binding, comparable within an allelic series) in [6]; 11.2 upbm affinity estimate (log intensity, higher = more binding, comparable within an allelic series) in assay [4]; 11.1 upbm affinity estimate (log intensity, higher = more binding, comparable within an allelic series) in assay [5]; 10.9 upbm affinity estimate (log intensity, higher = more binding, comparable within an allelic series) in assay [9].

Consider TGACACCA, for which the binding signal in [1] was 10.3 upbm affinity estimate (log intensity, higher = more binding, comparable within an allelic series); in assay [3], 9.84 upbm affinity estimate (log intensity, higher = more binding, comparable within an allelic series); in assay [4] it was 11.2 upbm affinity estimate (log intensity, higher = more binding, comparable within an allelic series); in assay [5], 11.1 upbm affinity estimate (log intensity, higher = more binding, comparable within an allelic series).

As for AGGTGTCA, the binding signal in assay [1] was 10.4 upbm affinity estimate (log intensity, higher = more binding, comparable within an allelic series); in assay [3], 9.88 upbm affinity estimate (log intensity, higher = more binding, comparable within an allelic series); in [4] it was 11.2 upbm affinity estimate (log intensity, higher = more binding, comparable within an allelic series); in [8], 11.1 upbm affinity estimate (log intensity, higher = more binding, comparable within an allelic series); in assay [5], 11.2 upbm affinity estimate (log intensity, higher = more binding, comparable within an allelic series).

With CTGATATC, the binding signal is 11.1 upbm affinity estimate (log intensity, higher = more binding, comparable within an allelic series) in [1]; 11 upbm affinity estimate (log intensity, higher = more binding, comparable within an allelic series) in assay [6]; 10.9 upbm affinity estimate (log intensity, higher = more binding, comparable within an allelic series) in assay [13]; 11 upbm affinity estimate (log intensity, higher = more binding, comparable within an allelic series) in assay [5]; 10.9 upbm affinity estimate (log intensity, higher = more binding, comparable within an allelic series) in assay [9]; 10.9 upbm affinity estimate (log intensity, higher = more binding, comparable within an allelic series) in assay [11].

Turning to CGGATAAA, the binding signal was 10.4 upbm affinity estimate (log intensity, higher = more binding, comparable within an allelic series) in [1]; 10.3 upbm affinity estimate (log intensity, higher = more binding, comparable within an allelic series) in assay [6]; 9.86 upbm affinity estimate (log intensity, higher = more binding, comparable within an allelic series) in [2]; 10.4 upbm affinity estimate (log intensity, higher = more binding, comparable within an allelic series) in assay [3]; 10.5 upbm affinity estimate (log intensity, higher = more binding, comparable within an allelic series) in [13]; 10 upbm affinity estimate (log intensity, higher = more binding, comparable within an allelic series) in [7]. For the same sequence, the binding signal in assay [5] was 10.3 upbm affinity estimate (log intensity, higher = more binding, comparable within an allelic series); in assay [9], 10.2 upbm affinity estimate (log intensity, higher = more binding, comparable within an allelic series); in [10], 10.4 upbm affinity estimate (log intensity, higher = more binding, comparable within an allelic series); in [11], 10.3 upbm affinity estimate (log intensity, higher = more binding, comparable within an allelic series).

For CTGACACC, the binding signal was 10.3 upbm affinity estimate (log intensity, higher = more binding, comparable within an allelic series) in [1]; 9.83 upbm affinity estimate (log intensity, higher = more binding, comparable within an allelic series) in [3]; 11.1 upbm affinity estimate (log intensity, higher = more binding, comparable within an allelic series) in assay [5].
